PubChem BioAssay AID493168 (National Center for Advancing Translational Sciences (NCATS), 2011)
Inconclusive results are not listed. Active and inactive are the calls of the source. Calls come from the whole dose curve; as a rule, active = well fitted inhibition curve with a large enough effect; inconclusive = small, poorly fitted or top-dose-only effect, or effect the other way; inactive = flat fitted curve, though single readings scatter.

target: Ubiquitin carboxyl-terminal hydrolase 2 (Homo sapiens) (UniProt O75604); experiment: Confirmation Assay for Inhibitors of Ubiquitin-specific Protease USP2a Using CHOP2 as the Reporter; conditions: USP2 core, Ub-CHOP2 coupled reporter fluorescence; series mostly up to 38.3 µM; note: nearly all actives have a fitted effect of over 55% in size
In short: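 Ub-CHOP2 cleavage coupled to reporter activation was read by fluorescence after 60 min at RT, with 25 nM final Ub-CHOP2 and substrate. Enzyme (10 nM final USP2 core) first sat 30 min with compound; data were normalized to NEM and fitted to concentration-response curves.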
Potency is the fitted concentration of half-maximal effect.

Sequence of Ubiquitin carboxyl-terminal hydrolase 2 (Homo sapiens) (O75604 whole entry, looked up): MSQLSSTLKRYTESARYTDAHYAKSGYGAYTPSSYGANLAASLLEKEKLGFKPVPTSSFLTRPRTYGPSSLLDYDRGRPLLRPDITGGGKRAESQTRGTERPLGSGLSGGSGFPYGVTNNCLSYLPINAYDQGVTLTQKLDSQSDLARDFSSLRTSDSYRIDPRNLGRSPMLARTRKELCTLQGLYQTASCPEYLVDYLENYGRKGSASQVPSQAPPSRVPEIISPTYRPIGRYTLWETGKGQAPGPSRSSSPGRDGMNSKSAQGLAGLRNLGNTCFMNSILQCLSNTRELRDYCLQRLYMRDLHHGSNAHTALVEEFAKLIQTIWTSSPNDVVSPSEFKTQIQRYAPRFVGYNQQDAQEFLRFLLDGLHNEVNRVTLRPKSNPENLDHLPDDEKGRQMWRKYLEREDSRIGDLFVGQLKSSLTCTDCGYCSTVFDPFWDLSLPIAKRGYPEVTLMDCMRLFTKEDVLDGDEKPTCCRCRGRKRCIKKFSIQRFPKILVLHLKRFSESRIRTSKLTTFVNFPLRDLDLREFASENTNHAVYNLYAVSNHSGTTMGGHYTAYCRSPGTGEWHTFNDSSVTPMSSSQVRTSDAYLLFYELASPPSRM

Potency, inactive:
CN(CC(=O)Nc1cccc2ccccc12)C(=O)c1ccc(NC(=O)CC#N)cc1
CCOC(=O)N1CCN(C(=O)CN(c2ccc(Oc3ccccc3)cc2)S(C)(=O)=O)CC1
O=C(Cn1nc(-c2cccs2)ccc1=O)Nc1ccc(Br)cc1
CCCCc1ccc(/C=C2/C(=O)ON=C2c2ccccc2)s1
COC(=O)C1Sc2[nH]c(=O)sc2C(c2ccc(Cl)cc2)C1C(=O)OC (centres undefined)
COc1ccccc1NC(=O)CSc1nc(O)cc(=O)n1-c1ccccc1OC
Cc1ccc(N2CN=c3s/c(=C\c4cccnc4)c(=O)n3C2)cc1
c1coc(CNc2nc(-c3cccs3)cs2)c1
CC1CCCCN1CCNC(=O)c1cnn2ccccc12 (centres undefined)
Cc1cc(=O)oc(C)c1C(=O)NCCc1ccccc1
COCCNCC(=O)N1CCCCCC1
O=C1CC(Nc2ccc(N3CCOCC3)cc2)C(=O)N1c1cccc(C(F)(F)F)c1 (centres undefined)
COc1cc(NC(=O)COC(=O)CSc2ccccc2F)c(C)cc1[N+](=O)[O-]
CC12CN3CC(C)(CN(C1)C3c1ccc(Cl)cc1Cl)C2O (centres undefined)
COC(=O)c1c(O)c2c([nH]c1=O)CCCC2
CC1CCc2c(sc3nc(CN4CCOCC4)nc(NS(=O)(=O)c4cccc([N+](=O)[O-])c4)c23)C1 (centres undefined)
Cc1cc(C)n(C(=O)c2cccc(S(=O)(=O)N3CCCC3)c2)n1
O=C(O)CCn1c(C2CCCCC2)nc2ccccc21
O=C(/C=N/O)NCc1cccnc1
Cc1ccc(/C=C/S(=O)(=O)N2CCC(C(=O)O)CC2)cc1
Cc1ccc(C(=O)NCc2ccc3c(c2)OCO3)cc1N1CCCC1=O
CCN(CC)S(=O)(=O)c1ccc(Cl)c(NC(=O)COC(=O)c2c(C)noc2C)c1
O=C1NCC(CN(c2ccccc2)c2ccccc2)O1 (centres undefined)
NC(=O)C[C@@H]1N[C@]2(C(=O)Nc3ccccc32)[C@@H]2C(=O)N(c3cc(C(F)(F)F)ccc3Cl)C(=O)[C@H]12
Cc1ccc(C(=O)N/C(=C/c2cccs2)C(=O)NCc2ccco2)cc1
Cc1cc(C(=O)CSc2nnc(Nc3ccccc3F)s2)c(C)n1CC1CCCO1 (centres undefined)
COc1ccc(S(=O)(=O)N(C)CC(=O)Nc2cccc(C(C)=O)c2)cc1Cl
COc1cc(OC)cc(-c2c(C#Cc3ccsc3)c3cc(-c4ccc(OC)c(F)c4)ccc3n2C)c1
Cc1ccc(C(=O)c2coc3c2C(=O)C(=O)c2ccccc2-3)cc1
Cc1ccc(NC(=O)CSc2nnc(COc3ccc(C#N)cc3)n2-c2ccccc2)cc1C
O=[N+]([O-])/C(C(Cl)=C(Cl)Cl)=C(\Sc1ccccc1)N1CCCCC1

Potency, active:
Cn1c(=O)c(C(=O)Nc2ccccc2S(N)(=O)=O)c(O)c2ccccc21 14.7 µM
COc1ccc(Cc2nnc(NC(=O)Cc3cccs3)s2)cc1 11.7 µM
O=c1[nH]c(=S)[nH]c2c1C(c1ccc(Br)cc1)c1c([nH]c(=S)[nH]c1=O)O2 9.27 µM
CCCCCCCCCCCCCCCC[N+](C)(C)CCN(Cc1ccc(OC)cc1)c1ncccn1 11.7 µM
O=C(CN1C(=O)/C(=C2\SC(=S)N(CCS(=O)(=O)O)C2=O)c2ccccc21)Nc1cccc(Br)c1 5.21 µM
CC(C)c1ccc2c(c1)c(SC(C)(C)C)c(CC(C)(C)C(=O)O)n2Cc1ccc(Cl)cc1 6.56 µM
O=C(Nc1cccc(-c2nn[nH]n2)c1)c1ccc(Br)s1 5.21 µM
CC[n+]1c(/C=C/N(C)c2ccccc2)n(-c2ccccc2)c2ccc(-c3nc4ccccc4s3)cc21 13.1 µM
